# Only some compounds are listed: those with a hit (about 3.2% of all), similar ones and a draw of the others.
# Pemphigus Ab inh = human desmoglein-3 autoantibody binding inhibition; DSG3-coupled beads, scFv-anti-DSG3-GFP binding, flow cytometry; stronger effect = lower value; binding (percent of control), % at 10 µM; 310,000 compounds, 0.48% hits; AID 588358;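 active means binding more than 3 SD below its plate's average and above zero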;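 further: hits lower antibody fragment binding to DSG3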
# NadD inh = blocks S. aureus nicotinate mononucleotide adenylyltransferase | purified NadD enzyme, colorimetric absorbance read-out | inhibition, % at 20 µM | 360,000 compounds, 0.78% hits | AID 602399; in the data active means inhibition above about 26%
# MsrA inh = bovine MsrA inhibition. inhibition, % at 15.5 µM. 360,000 compounds, 0.75% hits. purified bovine MsrA, absorbance read-out; in the data active means inhibition above about 4.5%;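 further: 0% = vehicle wells with enzyme and 100% = reference inhibitor wells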
# DAGLB inh = blocks human DAGLB lipase activity. AID 504411. inhibition, % at 5.17 µM. 340,000 compounds, 0.059% hits. Q8NCG7. HEK293T DAGLB membrane lysate, EnzChek fluorogenic substrate; in the data active means inhibition above about 34%;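 further: 0% = enzyme with vehicle and 100% = wells lacking enzyme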
# Target sequence (Q8NCG7 whole entry, looked up): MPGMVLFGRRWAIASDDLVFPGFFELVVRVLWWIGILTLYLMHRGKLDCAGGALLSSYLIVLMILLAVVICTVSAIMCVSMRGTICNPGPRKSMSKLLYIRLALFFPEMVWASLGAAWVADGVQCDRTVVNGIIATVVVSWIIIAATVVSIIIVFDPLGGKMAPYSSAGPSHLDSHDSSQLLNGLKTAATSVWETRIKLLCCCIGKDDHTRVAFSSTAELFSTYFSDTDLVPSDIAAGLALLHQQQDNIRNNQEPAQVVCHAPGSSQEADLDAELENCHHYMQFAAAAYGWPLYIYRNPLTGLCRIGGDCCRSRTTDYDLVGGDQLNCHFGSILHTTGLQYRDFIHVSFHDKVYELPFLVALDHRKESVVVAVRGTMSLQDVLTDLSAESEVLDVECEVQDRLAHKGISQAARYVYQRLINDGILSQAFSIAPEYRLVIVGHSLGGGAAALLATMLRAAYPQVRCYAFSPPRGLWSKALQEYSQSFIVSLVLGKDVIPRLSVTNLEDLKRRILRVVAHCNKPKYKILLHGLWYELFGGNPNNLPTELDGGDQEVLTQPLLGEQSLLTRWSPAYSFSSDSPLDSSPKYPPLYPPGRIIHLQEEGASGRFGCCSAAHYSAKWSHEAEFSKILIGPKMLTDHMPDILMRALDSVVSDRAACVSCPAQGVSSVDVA
# MsrA act = bovine methionine sulfoxide reductase A activation | purified bovine MsrA, absorbance read-out | 360,000 compounds, 0.3% hits | activation, % at 10.6 µM | AID 602163; in the data active means activation above about 7.5%;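 further: 0% = vehicle and 100% = reference activator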
# rCAG RNA binder = r(CAG) repeat RNA binding | TO-PRO-1 dye displacement fluorescence | 370,000 compounds, 1.3% hits | inhibition, % at 3 µM;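 active means inhibition above the plate cutoff, the mean of all test compounds on that plate plus 3 SD, cut at about 35% in these data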;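 further: 0% = DMSO alone and 100% = 100 µM mitoxantrone as full dye displacement; higher means more dye released from RNA so lower well fluorescence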
# rCAG bind conf = r(CAG) RNA repeat binding, confirmation | shares compounds with rCAG RNA binder | TO-PRO-1 dye displacement fluorescence | inhibition, % at 3 µM | 4,300 compounds, 70% hits | AID 652065;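 active means inhibition above a per-plate cutoff, the mean inhibition of sample wells plus 3 SD, cut at about 35% in these data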;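 further: loss of TO-PRO-1 fluorescence as compound displaces dye from 1x1 AA loop RNA; 0% = DMSO only wells and 100% = 100 µM mitoxantrone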
# dCAG dye counter = counter-screen for rCAG RNA binders: DNA CAG dye complex inhibitors; shares compounds with rCAG RNA binder; d(CAG) DNA oligo TO-PRO-1 dye displacement, fluorescence; inhibition, % at 3 µM; 4,300 compounds, 94% hits; AID 652068;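 active means inhibition above its plate's cutoff, the mean test-well inhibition plus 3 SD, cut at about 4.8% in these data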;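 further: 0% = DNA dye mix with DMSO and 100% = 100 µM mitoxantrone; hits displace the dye from DNA and so lower well fluorescence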
# * = called active by the depositor; . = no result given.
SMILES,Pemphigus Ab inh,NadD inh,MsrA inh,DAGLB inh,MsrA act,rCAG RNA binder,rCAG bind conf,dCAG dye counter
COc1cc(NS(=O)(=O)c2ccc(Nc3nc(-c4cccc([N+](=O)[O-])c4)cs3)cc2)nc(OC)n1,96,28,1,11,-3,95*,90*,64*
Cc1ccc2oc(C(=O)Nc3ccc(S(=O)(=O)Nc4ncccn4)cc3)c(C)c2c1,104,13,0,0,-2,2,.,.
O=C(Nc1c(C(=O)Nc2cccc3ccccc23)cnn1-c1ccccc1)c1ccco1,106,0,1,4,3,64*,49*,16*
CSc1cccc(NC(=O)Nc2nc3c(C)cccc3s2)c1,99,2,-1,-3,-3,52*,45*,34*
N#C/C(=C\c1ccccc1)C(=O)NNS(=O)(=O)c1cccc([N+](=O)[O-])c1,91,6,2,5,-2,36*,7,2
COc1cc([N+](=O)[O-])cc(/C=N/NC(=O)C(C)Nc2cccc3ccccc23)c1O (stereo unspecified),102,48*,2,20,-3,79*,67*,30*
O=C(NC(Cc1c[nH]c2ccccc12)C(=O)O)c1cccs1 (stereo unspecified),105,-4,0,0,1,-3,.,.
CCn1c2ccccc2c2cc(/C=N/NC(=O)c3cc(O)cc(O)c3)ccc21,101,27,2,-2,-5,38*,37*,21*
O=S1(=O)c2ccc(N3CCC[C@H]3CO)cc2O[C@H]2CCN1C2,.,.,.,.,.,5,.,.
CCC(C)c1ccc(OCC(=O)Nc2cccc(C(=O)Nc3ccc(C(=O)O)cc3)c2)cc1 (stereo unspecified),123,14,1,1,-3,75*,75*,39*
COC(=O)[C@@]12CCCCC3=C1N(CCC3)C(=O)[C@H]2CC(=O)NCCCCc1ccccc1,.,.,.,.,.,-3,.,.
Cc1cccc2sc(NC(=O)c3cccc(S(=O)(=O)N4CCc5ccccc54)c3)nc12,124,13,-1,-2,-5,3,.,.
O=S(=O)(Nc1nnc(C2CCCCC2)s1)c1ccc(F)cc1,95,-4,0,2,-3,30,.,.
Cc1cc(C(F)(F)F)n(-c2nc(C(=O)NNS(=O)(=O)c3ccccc3[N+](=O)[O-])cs2)n1,103,9,0,4,-2,45*,27,8.6*
OC[C@@H]1CN(Cc2ccncc2)C[C@H](n2cnc3c(NCc4ccncc4)ncnc32)O1,.,-2,0,.,-3,0,.,.
CC(CC(=O)Nc1ccc2c(c1)c(=O)n(C)n2Cc1ccc(F)cc1)C(F)(F)F (stereo unspecified),.,3,0,.,-1,-1,.,.
Cc1ccc(-n2c(SCC(=O)Nc3ccc(S(=O)(=O)Nc4cc(C)nc(C)n4)cc3)nnc2-c2ccc(C(C)(C)C)cc2)cc1,.,.,.,.,.,44*,42*,16*
CCc1nnc(NC(=O)CSc2nc(-c3ccc(F)cc3)cc(-c3ccccc3)c2C#N)s1,102,5,-1,2,-3,7,.,.
CC(COc1ccc(C#N)c(F)c1)CN1CCC(C(O)(c2ccccc2)c2ccccc2)CC1 (stereo unspecified),.,.,.,.,.,4,.,.
O=C(CC1SC(=O)N(c2ccccc2)C1=O)Nc1ccccc1 (stereo unspecified),103,-4,0,12,-3,26,.,.
Cc1ccccc1N(C)S(=O)(=O)c1nnc(NC(=O)c2ccccc2F)s1,107,3,0,4,-5,9,.,.
COc1ccc(Cc2n[nH]c(=S)n2NC(=O)Nc2ccc(Cl)c(Cl)c2)cc1,95,0,-2,4,0,63*,37*,15*
COc1cc(CNc2cccc3[nH]c(C(F)(F)F)nc23)cc(OC)c1,100,15,1,3,-1,44*,35*,18*
O=C(ONC(=O)C1C2C=CC(C2)C1C(=O)NOC(=O)c1ccccc1)c1ccccc1 (stereo unspecified),97,-2,0,2,-2,3,.,.
O=C1CC(c2ccco2)CC(O)=C1C=Nc1cc(Cl)ccc1O (stereo unspecified),112,2,2,7,-3,37*,17,6.0*
SMILES,Pemphigus Ab inh,NadD inh,MsrA inh,DAGLB inh,MsrA act,rCAG RNA binder,rCAG bind conf,dCAG dye counter
C#CCOCCOCCOCCNc1nc(N2CCOCC2)nc(N2CCN(C(=O)CCCCCCCCCCNC(=O)[C@@H]([C@H](C)CC)n3cc(CCCCCN)nn3)CC2)n1,100,3,2,-4,2,-1,.,.
COc1cc(OC)c(NC(=O)c2cc3ccccc3cc2O)cc1Cl,118,19,1,0,-4,35*,47*,22*
CC(C)C[C@H]1CN([C@@H](Cc2ccc(O)cc2)CN2CCC[C@@H]2CN2C(=S)NC[C@@H]2Cc2ccccc2)C(=S)N1CC1CCCCC1,.,22,0,.,-2,9,.,.
O=C(CCSc1ccc(Cl)cc1)NN=C1CCCCCC1,81,-4,0,-2,-7,3,.,.
O=C(O)c1ccc2c(c1)S(=O)(=O)c1cc(N3CCN(c4cnccn4)CC3)ccc1C2=O,108,2,1,6,-7,35*,46*,14*
COC(=O)c1c(NS(=O)(=O)Cc2ccccc2)sc2c1CCCC2,125,-4,0,0,1,48*,47*,16*
CC(=O)NC1CC2CCCC(C1)N2C(=O)Nc1ccc(Cl)cc1 (stereo unspecified),98,-4,1,-1,-1,0,.,.
O=C(CN1C(=O)S/C(=C\C=C\c2ccccc2)C1=O)Nc1ccccc1C(=O)O,87,4,3,14,-9,77*,84*,52*
CSc1nnc(NC(=O)c2ccc3c(c2)OCO3)s1,96,-21,0,2,-5,-2,.,.
CC1(OC(=O)CCc2ccccc2)C(=O)C=C2C=C(c3ccc(C#N)cc3)N(Cc3ccco3)C=C2C1=O (stereo unspecified),97,28,1,12,-4,37*,24,16*
N#C/C(=C/c1cn(-c2ccccc2)nc1-c1cccc(S(=O)(=O)N2CCOCC2)c1)C(=O)NCc1ccco1,89,2,0,-4,-5,2,.,.
NC(COCc1ccccc1)c1csc(NC(=O)Nc2cccc(C(F)(F)F)c2)n1 (stereo unspecified),.,0,-2,.,-4,43*,30,5.1*
CC(=O)NS(=O)(=O)c1ccc(N=c2ssc3c2-c2ccc(C)cc2NC3(C)C)cc1,102,9,1,10,2,61*,52*,21*
C[C@H](CO)N1C[C@H](C)[C@@H](CN(C)C(=O)NC2CCCCC2)Oc2ccc(NC(=O)CCC(F)(F)F)cc2C1=O,102,6,-1,0,-5,-7,.,.
CC(=O)NN1C(=O)/C(=C2/Sc3ccccc3N2C)SC1=S,93,-1,0,0,-4,0,.,.
